Laboratory results from PubChem BioAssay AID1578 (Sanford-Burnham Center for Chemical Genomics, 2009).
Hit rate of the full screen: of about 290,000 compounds, about 3,000 (1%) were called active. No stated cut-off is given here; in the data, active means inhibition mostly above about 36% (no sharp cut-off); inactive means mostly below about 34%. Many of the other results were omitted from the sample, so actives are more common in it than they were.

Test: inhibition of NOD1-driven NF-kB reporter – cell-based, luminescence, uHTS, primary screen (AID 1578);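 further: HEK-293T reporter cells stimulated with the NOD1 agonist gamma-tri-DAP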
Settings: NOD1-driven NF-kB luciferase reporter cells, at 4 µM, hits give high values
For COc1cc(SC)ccc1C(=O)Nc1cccc(C)n1, the inhibition was -70% (inactive). For O=C(O)c1ccc(COc2ccc(CO)cc2Cl)cc1, the inhibition was -26.3% (inactive). In the case of CNc1nc2ccccc2n1N, the inhibition is reported as 47% (inactive). For O=C1NC(=S)S/C1=C\C=C\c1ccc([N+](=O)[O-])o1, the inhibition was 39.6% (active). In the case of O=C(O)CCn1c(SCCOc2ccccc2)nc2ccccc21, the inhibition is reported as -29.9% (inactive). In the case of Cc1ccc(C(=O)Nc2cnc3ccccc3c2)cc1, the inhibition is reported as 81.8% (active). With O=C(O)c1ccc(COc2ccc3c(c2)CCC3)cc1 the inhibition was -2.9% (inactive). In the case of Cc1ccc2sc(N(CCN(C)C)C(=O)c3ccc(S(=O)(=O)N4CC(C)OC(C)C4)cc3)nc2c1C (stereo not given), the inhibition is reported as -6.4% (inactive). For CNC(=S)Nc1cccc(S(=O)(=O)NC2=NCCC2)c1, the inhibition was -13.1% (inactive). For O=C(O)c1[nH]c2ccccc2c1C(c1cc(Br)ccc1O)c1c(C(=O)O)[nH]c2ccccc12, the inhibition was 76.6% (active). In the case of C=C(C)CN(CC)C(=O)c1ccc(OC2CCN(S(=O)(=O)N(C)C)CC2)cc1, the inhibition is reported as 59.3% (active). With Cc1ccc(NC(=O)CCc2nnc3ccc(N4CCC(C)CC4)nn23)nc1 the inhibition was -3.1% (inactive). With FC(F)(F)c1cnc(NNC(=S)Nc2ccc(Cl)cc2)c(Cl)c1 the inhibition was 104% (active). In the case of Cc1cc(C(=O)COC(=O)c2ccc(O)cc2)c(C)n1Cc1ccco1, the inhibition is reported as -37.3% (inactive). In the case of CC12C(=O)N(Cc3ccco3)C(=O)C1C1c3ccccc3C2c2ccccc21 (stereo not given), the inhibition is reported as 28.8% (inactive). In the case of CN(C)C(CNc1ncccn1)c1ccccc1 (stereo not given), the inhibition is reported as -14.6% (inactive). With C=C(C)Cc1c(C)c(C#N)c2[nH]c3ccccc3n2c1=O the inhibition was 19.2% (inactive). With Cc1c(C(=O)N2CCN(c3ccccn3)CC2)sc2ncnc(N3CCOCC3)c12 the inhibition was -12.5% (inactive). In the case of Cc1cc(OCC(=O)N(C(C)C)C(C)C)ccc1Cl, the inhibition is reported as -6.4% (inactive). With N#C/C(=C(/O)COC(=O)c1ccc(Cl)c(S(=O)(=O)N2CCOCC2)c1)c1nc2ccccc2[nH]1 the inhibition was 17.7% (inactive). In the case of CCCOc1ccc(C(=O)CCN2CCCCC2)cc1, the inhibition is reported as 35.7% (inactive). For CC(=O)NNC(=O)CCn1c2c(c3ccccc31)CCCC2, the inhibition was -2% (inactive). With CC(C)N(c1ccccc1)c1ccc(NC(=S)NCCN(C)C)cc1 the inhibition was -23.3% (inactive). With COc1ccc(-c2csc3nc(-c4cccnc4)nc(N4CCC(C(N)=O)CC4)c23)cc1OC the inhibition was 23.4% (inactive). With Cc1nnc(NC(=O)c2c(-c3ccccc3)noc2C)s1 the inhibition was -0.4% (inactive). In the case of CCOC(=O)c1c(NC(=O)C(=O)N/N=C/c2ccc(O)c(OC)c2)sc2c1CCCCC2, the inhibition is reported as 81.2% (active). For N/C(=N\OCc1ccc([N+](=O)[O-])cc1)c1ccccn1, the inhibition was 88.4% (active). With O=C(c1cc(-c2ccc(Cl)cc2)n[nH]1)N1CCN(C(=O)c2ccco2)CC1 the inhibition was 13.4% (inactive). For CCC(C)(C)c1ccc(OCC(=O)N(C)C)c(C(C)(C)CC)c1, the inhibition was 26.1% (inactive). In the case of NC(=O)c1ccc(NC(=O)CCNC(=O)c2ccco2)cc1, the inhibition is reported as 0% (inactive). In the case of Cc1nc(N/N=C/c2ccccn2)sc1C, the inhibition is reported as 91% (active). With O=C(CCN1CCN(Cc2ccccc2)CC1)Nc1ccccc1Cl the inhibition was -19.8% (inactive). With O=C(COc1ccc(Cl)cc1)Nc1ncc([N+](=O)[O-])s1 the inhibition was 73.5% (active). For NC(=O)C1CCN(C(=O)c2ccc3nc(N4CCCCC4)sc3c2)CC1, the inhibition was -2.5% (inactive). With O=S(=O)(Nc1nc2ccccc2[nH]1)c1ccc2ccccc2c1 the inhibition was 56.9% (inactive). With CN(C)CCNC(=O)c1c(CSc2ccccc2)noc1C(=O)NCc1ccccc1 the inhibition was -3.7% (inactive). For CN1CC(=O)N(CC(=O)Nc2cc(Cl)cc(Cl)c2)C1=O, the inhibition was -17.3% (inactive). With COc1ccc(CN2CCN(c3cccc(C)c3C)CC2)cc1OC the inhibition was 21.4% (inactive). In the case of COCCN(Cc1cc2cc3c(cc2nc1Cl)OCO3)C(C)=O, the inhibition is reported as 6.5% (inactive). With O=C(NCc1cn2ccccc2n1)c1ccccc1 the inhibition was -22.2% (inactive). In the case of CC1CC(=S)Nc2ccccc2N1Cc1ccccc1 (stereo not given), the inhibition is reported as -2.8% (inactive). For CCOC(=O)c1cc(C)n(-c2c(C)n(C)n(-c3ccccc3)c2=O)c1C, the inhibition was -12.8% (inactive). With CCc1cccc(NC(=O)CCS(=O)(=O)c2ccc3c(c2)NC(=O)CO3)c1 the inhibition was -12.9% (inactive). For CC(=O)Nc1cc(-c2ccc(Cl)cc2)nn1-c1ccccc1, the inhibition was -11.7% (inactive). With O/N=C\c1ccc(-c2ccccc2)o1 the inhibition was 3.8% (inactive). In the case of N#C/C(C(N)=O)=c1/ccc2c(c1)N1C3=C(CCCC3)CC3CCCCC31N=2 (stereo not given), the inhibition is reported as 86.2% (active). With CNC(=O)COC(=O)c1ccccc1Nc1ccccc1 the inhibition was -60.3% (inactive). In the case of O=C(NNC1=Nc2ccccc2SC1)c1ccc(F)cc1, the inhibition is reported as 18.7% (inactive). In the case of Cc1nc(NC(=O)/C=C/c2ccccc2)n[nH]1, the inhibition is reported as 51.1% (inactive). For CCC(Sc1nc2cc(OC)c(OC)cc2c(=O)n1Cc1ccc(OC)cc1)C(=O)NCCOC (stereo not given), the inhibition was -24.5% (inactive). For Cc1ccc(S(=O)(=O)C(C#N)c2nc3ccccc3nc2OCCO)cc1 (stereo not given), the inhibition was -27.7% (inactive). For CC(=O)c1ccc(Oc2ccc(C(=O)c3ccc(C)c(C)c3)cc2[N+](=O)[O-])cc1, the inhibition was 69.6% (active). In the case of O/N=C/c1ccccc1Oc1ccc(Cl)cc1, the inhibition is reported as 72.6% (active). In the case of COC(=O)c1cccc(NC(=O)/C(=C\c2ccccc2)NC(=O)c2ccccc2Cl)c1, the inhibition is reported as -35.1% (inactive). In the case of O=C(O)c1cccc(COc2ccc(CO)cc2Cl)c1, the inhibition is reported as 99.2% (active). In the case of Cc1ccc(-n2c(SCC(=O)Nc3ccc(C(=O)O)cc3)nnc2-c2ccncc2)cc1, the inhibition is reported as -9.4% (inactive). For Cc1cc(C)c2nc(C(F)(F)F)c(C#N)c(N)c2c1, the inhibition was 76.9% (active). For S=c1sc2c(N3CCOCC3)ncnc2n1-c1ccccc1, the inhibition was 9% (inactive). With O=C(COc1ccccc1CNCc1ccccc1)Nc1ccccc1 the inhibition was -69.5% (inactive). In the case of Cc1cc(C)c(NC(=O)c2ccc3c(c2)C(=O)N(Cc2cccnc2)C3=O)c(C)c1, the inhibition is reported as -0.6% (inactive). In the case of CN(C)CCCNc1ncnc2scc(-c3ccccc3)c12, the inhibition is reported as -40.3% (inactive). In the case of COn1c(-c2ccccc2)nc2ccc(Cl)cc21, the inhibition is reported as -72.4% (inactive). With CCC(=O)NNC(=O)CCC(=O)Nc1ccc(C)cc1C the inhibition was -21.4% (inactive). In the case of Brc1ccc(-c2ccc(/C=N/Nc3nncc(-c4ccccc4)n3)o2)cc1, the inhibition is reported as -106% (inactive). For CC(C)N1CCN(Cc2nc(-c3ccccc3)cs2)CC1CCO (stereo not given), the inhibition was -44.6% (inactive). In the case of Cc1ccc(C)c(CS(=O)(=O)c2cn(CC(=O)N3CCCCC3)c3ccccc23)c1, the inhibition is reported as -19.4% (inactive). For COc1ccc(CN(C)S(=O)(=O)c2nnc(NC(=O)c3cccc(F)c3)s2)cc1OC, the inhibition was 4.4% (inactive). In the case of COc1ccc(-n2nnnc2SCC(=O)Nc2nc3c(s2)CCCC3)cc1, the inhibition is reported as 43.4% (inactive). For O/N=C/c1cccc[n+]1CCCCCC[n+]1ccccc1/C=N/O, the inhibition was 27.1% (inactive). In the case of [O-][n+]1cccc2c(Br)cc(Br)c(O)c21, the inhibition is reported as 86% (active). With Cc1c(O)ccc2c(CC(=O)N[C@@H](Cc3c[nH]c4ccccc34)C(=O)O)cc(=O)oc12 the inhibition was -0.1% (inactive). In the case of COc1cc(/C=N/NC(=O)C2C3CCCCC32C)cc(Br)c1O (stereo not given), the inhibition is reported as 6.5% (inactive). For COc1ccc(CNc2ncnc3cc(OC)c(OC)cc23)cc1OC, the inhibition was -17% (inactive). With COc1ccc(OC)c(S(=O)(=O)Nc2ccc(OCC(=O)O)cc2)c1 the inhibition was 2.7% (inactive). For CCOC(=O)Cc1ccc(NC(=O)c2ccc([N+](=O)[O-])cc2)cc1, the inhibition was -35.6% (inactive). In the case of NC(=S)NN=C1c2cc(S(=O)(=O)N3CCOCC3)ccc2-c2ccc(S(=O)(=O)N3CCOCC3)cc21, the inhibition is reported as -20.4% (inactive). In the case of Cc1ccc(NC(=O)c2cc3ccccc3o2)cc1S(=O)(=O)N(C)C, the inhibition is reported as -60.5% (inactive). For CCCn1c(=S)[nH]c2ccccc2c1=O, the inhibition was -14.5% (inactive). In the case of O=C(N=C1SC2CS(=O)(=O)CC2N1c1ccc(OC(F)(F)F)cc1)C1CC1 (stereo not given), the inhibition is reported as -27.3% (inactive). In the case of Oc1ccc(Nc2nc(-c3ccc(O)cc3)cs2)cc1, the inhibition is reported as -23.2% (inactive). For COc1ccc(-c2nsc3c(N4CCCCC4)ncnc23)cc1, the inhibition was 46.2% (inactive). For c1ccc(-c2noc(-c3ccc4ccccc4c3)n2)nc1, the inhibition was 77.3% (inactive). For COc1ccc(CCNC(=O)C/C(C)=N/NC(=O)COc2ccc(C)cc2Br)cc1OC, the inhibition was 39.1% (inactive). With CCOC(=O)c1c(C)[nH]c(C(=O)CN2C(=O)NC(C)(CC(C)C)C2=O)c1C (stereo not given) the inhibition was -30.4% (inactive). For CN(CC(=O)Nc1ccccc1Cl)C1CCCCC1, the inhibition was -46.1% (inactive). For CN(c1ccccc1)c1ccc(/C=C(\C#N)c2nnc3n2CCCCC3)cc1[N+](=O)[O-], the inhibition was 78.8% (active). With COc1ccc(Nc2nccc(-c3cccc(N)c3)n2)cc1 the inhibition was 6.7% (inactive). For O=S(=O)(Nc1cccc(-c2cn3cccnc3n2)c1)c1ccccc1, the inhibition was 36.4% (inactive). In the case of O=C(CNc1ccc2ccccc2c1)N/N=C/c1ccc([N+](=O)[O-])o1, the inhibition is reported as -5% (inactive). With C=CCNC(=O)c1ccc2c(=O)n(CCCN3CCCC3=O)c(=S)[nH]c2c1 the inhibition was -17.5% (inactive). With COc1ccc(Oc2nccc(OC)c2C#N)cc1 the inhibition was -18.4% (inactive). In the case of CC(=O)n1cc(CO)c2ccccc21, the inhibition is reported as -5.2% (inactive). In the case of Cc1ccc(SCC(=O)N2N=CCC2c2ccccc2)cc1 (stereo not given), the inhibition is reported as -19.9% (inactive). For CC(=O)N1c2ccccc2C(C)(C)C2CCC(C)CC21 (stereo not given), the inhibition was -5.9% (inactive). For Cc1c(C(C)(C)C)s/c(=N/S(=O)(=O)c2ccccc2)n1C, the inhibition was 3% (inactive).
